# Experimental data as given in PubChem BioAssay (NCI).
# Compounds without any hit were thinned out: in the full panel of roughly 83,000, 20% have a hit.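 Growth was measured after 48 h exposure to one concentration of compound in 96-well plates. Values under 10 count as active.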 Activity calls are given as the source filed them.
# System: HL-60(TB) leukemia
# Experiment: NCI-60 one-dose screen, 48 h (100 = growth as untreated, 0 = no growth, -100 = all killed)
# Details: 10 µM unless noted
row,Structure (SMILES),growth
1,CN1CCN(CCCOC(=O)c2c3c(n4ccccc24)C(=O)c2ncccc2C3=O)CC1,30% (inactive)
2,COc1ccc(Cl)cc1Nc1nc(C(F)(F)F)ccc1C(=O)N/N=C/c1c(Cl)cccc1Cl,48.4% (inactive)
3,CCCC1OC(c2ccc(C(C)C)cc2)OCC1CC (stereo unspecified),92.7% (inactive)
4,Clc1nc2ccccc2nc1CI,93.8% (inactive)
5,NC1(CO)COC(c2ccccc2)OC1 (stereo unspecified),89.2% (inactive)
6,CC1Cc2ccccc2O1 (stereo unspecified),102% (inactive)
